Hit rate of the full screen: of about 52,000 compounds, about 1,700 (3.3%) were called active. Rule as the data show it: active = survival mostly below about 52% (no sharp cut-off); inactive = mostly above about 56%. The entries come from a sample that favours actives as a whole.
tested on: Wild type; assay: growth inhibition of S. aureus wild type versus tarO mutant, primary screen, teichoic acid synthesis inhibitors, RN4220, OD600 (AID 463173); settings: S. aureus RN4220 wild type/DeltatarO growth, OD600, 18 h, hits give low values, screened at 18.75 µg/mL (by protocol)

SMILES | survival
N#Cc1ccccc1CSc1nnc(-c2ccc(Br)cc2)o1 | 73% (inactive)
CCc1ccc(C2NC(=O)c3[nH]nc(-c4cccc(OC)c4)c32)cc1 (stereo unspecified) | 74% (inactive)
O=C(O)/C(=C/C(=O)c1ccccc1)Nc1ccccc1 | 100% (inactive)
CCOc1cc(CNCCSc2nnnn2C)ccc1OCc1ccc(Cl)cc1Cl | -5% (active)
Cc1nc(-c2ccc(S(=O)(=O)NCc3ccc(F)cc3)cc2)co1 | 68% (inactive)
CC1=C(C(=O)Nc2cc(Cl)ccc2C)C(c2sccc2C)n2ncnc2N1 (stereo unspecified) | 47% (inactive)
CCCCN(CC)CCNc1ncnc2onc(-c3ccc(Cl)cc3)c12 | 82% (inactive)
COc1ccc(C(=O)N2CCC(c3ccncc3)CC2)cc1OC | -6% (active)
CCOc1ccc(Cn2nnc3c(=O)[nH]c(C4CCN(C(=O)c5ccccc5)CC4)nc32)cc1 | 3% (active)
O=C(Nc1cc(-c2nc3ccccc3o2)ccc1Cl)c1ccc(Br)o1 | 65% (inactive)
Cn1c(=O)c2c(-c3ccccc3)n3c(c2n(C)c1=O)C(c1cc(Cl)ccc1O)Nc1ccccc1-3 (stereo unspecified) | -9% (active)
CCOC(=O)c1cc(S(=O)(=O)Nc2cc(OC)ccc2OC)[nH]n1 | 123% (inactive)
COc1ccc(-c2cc(C(F)(F)F)nc(SCCC(=O)Nc3cccc(O)c3)n2)cc1 | 80% (inactive)
CCOCCn1ccc2c(OCC(=O)Nc3ccc(C(N)=O)cc3)cccc2c1=O | 32% (inactive)
CC(C)OCCCN(Cc1ccco1)C(=O)c1cc2c(s1)-c1ccccc1OC2 | 9% (active)
Cc1oc(-c2ccccc2F)nc1CSCC(=O)N1CCN(c2ccccc2)CC1 | 62% (inactive)
Cc1ccc(NC(=O)CSc2nnc3nc(C)cc(C)n23)cc1 | 73% (inactive)
CCc1ccc2nc(N3CCCC3)c(C#N)cc2c1 | 108% (inactive)
COc1cc(NC(=O)CC(C)S(=O)(=O)c2cc3c4c(c2)CCN4C(=O)CC3)cc(OC)c1 (stereo unspecified) | 76% (inactive)
CC1CCc2c(sc3ncnc(NCCOCCO)c23)C1 (stereo unspecified) | 106% (inactive)
CC(C)Cn1c(C2CC(=O)N(c3ccccc3Cl)C2)nc2ccccc21 (stereo unspecified) | 97% (inactive)
Cc1cc(C)cc(-n2nnc(-c3nsc(NC(=O)c4ccccc4Cl)n3)c2C)c1 | 49% (inactive)

SMILES | survival
COc1ccc(OC)c(NC(=O)c2cc(S(=O)(=O)NCCc3ccc(Cl)cc3)ccc2F)c1 | 79% (inactive)
Cc1cccc(N2CCN(CCCNC(=O)Cn3ncc4c([nH]c5ccccc54)c3=O)CC2C)c1 (stereo unspecified) | 101% (inactive)
Cc1ccc2oc(=O)n(Cc3ccccc3Cl)c2c1 | -2% (active)
Cc1nc2ccccc2c(=O)n1CC(C)C | 106% (inactive)
CCOC(=O)CSc1ccc2nnc(CCNS(=O)(=O)c3ccccc3)n2n1 | 87% (inactive)
O=C(CCS(=O)(=O)c1ccccc1)N(Cc1cccnc1)c1nc2ccc(F)cc2s1 | 124% (inactive)
COc1cccc(Nc2sc(C(=O)c3ccc(Cl)cc3)c(N)c2C(=O)NCCc2ccc(OC)c(OC)c2)c1 | 75% (inactive)
Cc1ccccc1NC(=O)Cn1c(SCC(=O)Nc2ccc(F)cc2)nc2ccccc21 | 76% (inactive)
Cc1ccc(N2CCN(c3cc(C)nc4c(-c5ccc(Cl)cc5)c(C)nn34)CC2C)cc1 (stereo unspecified) | 14% (active)
Fc1ccc(C(NCCc2ccccc2)c2nnc(-c3ccccc3Cl)o2)cc1 (stereo unspecified) | 94% (inactive)
Cc1cc(C)cc(NS(=O)(=O)c2ccc3[nH]cc(C(=O)N(C)Cc4ccccc4)c(=O)c3c2)c1 | 111% (inactive)
CCC1CCCCN1CCCNC(=O)CN1C(=O)c2cccnc2Oc2ccc(Cl)cc21 (stereo unspecified) | 65% (inactive)
O=C(Nc1ccccc1)NC1(C(=O)Nc2ccc(-n3cnnn3)cc2)CCCCC1 | 123% (inactive)
O=C(Cc1ccccc1)Nc1c(C(=O)c2ccccc2)oc2ccccc12 | 7% (active)
Cc1ccc(C)c(S(=O)(=O)c2cn(C)c3cc(F)c(F)cc3c2=O)c1 | 81% (inactive)
O=C(COCc1cc(-c2ccco2)on1)Nc1cccc(Cl)c1Cl | 0% (active)
Cc1ccc(Cl)cc1NC(=O)COCc1cc(-c2ccco2)on1 | 77% (inactive)
O=C1c2[nH]nc(-c3ccc(F)cc3)c2C(c2ccccc2F)N1c1ccccc1 (stereo unspecified) | 4% (active)
Cc1nc(N2CCOCC2)c2c(C(=O)N3CCN(c4cccc(C(F)(F)F)c4)CC3)c(C)oc2n1 | 79% (inactive)
CCOC(=O)CSc1nc2ccc(NC(=O)c3ccc(Cl)cc3)cc2s1 | 90% (inactive)
COc1ccccc1N1CCN(c2ncnc3c2c(-c2ccccc2)cn3-c2cccc(Cl)c2)CC1 | 74% (inactive)
Cc1ccc(CN2CCCN(Cc3c(C)cc(C)cc3C)S2(=O)=O)cc1 | 63% (inactive)

SMILES | survival
Cc1ccc(C)c(N2CCN(C(=O)c3cc(S(=O)(=O)N4CCCCCC4)cn3C)CC2)c1 | 77% (inactive)
CCOc1ccc(CNS(=O)(=O)c2c(C(=O)N3CCC(C)CC3)c(C)n(C)c2C)cc1OC | 71% (inactive)
CC(C)(C)c1ccc(C(=O)NCC(c2ccco2)S(=O)(=O)c2ccccc2)cc1 (stereo unspecified) | 70% (inactive)
CCCCC1CCC(C(=O)N2CC(=O)Nc3ccc(Cl)cc3C2c2ccc(F)cc2)CC1 (stereo unspecified) | 71% (inactive)
CCOC(=O)c1noc2ncnc(N3CCN(c4cccc(Cl)c4)CC3)c12 | 75% (inactive)
CCOC(=O)c1cnc2ccc(OCC)cc2c1Nc1ccc(OCc2ccccc2Cl)cc1 | 5% (active)
COc1ccc(C(=O)c2c(N)c(C(=O)Nc3cccc(OC)c3)c3ccccn23)cc1 | 95% (inactive)
CC(C)CCn1c(SCc2cccc(F)c2)nc2ccsc2c1=O | 76% (inactive)
CCCCn1c2ccc(F)cc2c2nnc(SCCN3CCCCC3)nc21 | 139% (inactive)
CCS(=O)(=O)N1CCC(NC(=O)c2ccccc2Cl)CC1 | 127% (inactive)
O=C(CSc1ncc2c(n1)-c1ccccc1N(Cc1ccc(F)cc1)S2(=O)=O)NCCc1ccccc1 | 73% (inactive)
O=C(Nc1cccc(C(=O)OCc2cc(=O)n3c4c(sc3n2)CCCC4)c1)c1cccc(Cl)c1 | 73% (inactive)
CN(C)c1ccc(C(=O)Nc2c(C(=O)NC(C)(C)C)oc3ccccc23)cc1 | 65% (inactive)
COc1ccc(C)cc1NCc1nnc2n1CCCCC2 | -3% (active)
Fc1ccc(-c2ccc(NCc3ccccc3)nn2)cc1 | 119% (inactive)
CCOc1cccc2cc(-c3cn4c(n3)sc3ccccc34)c(=O)oc12 | 64% (inactive)
Cc1cc(S(=O)(=O)Nc2cc3c(cc2N2CCOCC2)n(C)c(=O)n3C)ccc1F | 82% (inactive)
CCOC(=O)c1c(S(=O)(=O)N2CCCC(C(=O)N3CCN(c4cc(C)ccc4C)CC3)C2)c(C)n(C)c1C (stereo unspecified) | 72% (inactive)
CC(C)Nc1nc2c(-c3cccc(Br)c3)nnn2c2ccccc12 | 74% (inactive)
CCN(CC)C1=C(C(=O)c2ccccc2)NS(=O)(=O)c2ccccc21 | 103% (inactive)
O=C(CCSCc1cccc(Cl)c1)N1CCN(c2ccc(Cl)cc2)CC1 | 80% (inactive)
CC1CCN(c2oc(-c3cccs3)nc2S(=O)(=O)c2ccccc2)CC1 | 24% (inactive)
